Measured values: the supplement of paper PMC12350171
Structures can show the parent of a compound that is named as a salt. Values without a mark were called inactive.

Tests used:
Conditions in all cases: 20 µM
[1] = system: Haemophilus parainfluenzae; test: growth AUC normalised to DMSO control (fraction of control); higher = less growth inhibition, active = hit call of the paper
Summary of the method: (§1)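 Pathogens passaged twice anaerobically were inoculated at a starting OD578 of 0.01 into pre-reduced mGAM plates with drug at 20 μM and 1% DMSO, sealed with breathable membranes. Haemophilus parainfluenzae medium was supplemented with hemin and NAD. OD578 was read hourly for 24 h, with three biological replicates. Growth-curve AUC was computed by the trapezoidal rule up to the exponential-to-stationary transition and normalised to DMSO controls on the same plate.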

[2] = system: Salmonella enterica typhimurium; test: as above
Summary of the method: as §1

[3] = system: Shigella flexneri; test: as above
Summary of the method: as §1

[4] = system: Vibrio cholerae; test: as above
Summary of the method: as §1

[5] = system: Yersinia pseudotuberculosis; test: as above
Summary of the method: as §1

[6] = system: P. vulgatus RND KO; test: growth AUC normalised to DMSO control (median) (fraction of control); higher = less growth inhibition, active = hit call of the paper
Summary of the method: (§2)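 Each strain went through two overnight passages under anaerobic conditions before growth in mGAM in 96-well plates, starting at OD578 0.01, with each compound from the approved-drug library at 20 μM and 1% DMSO. Inside an anaerobic incubator, OD578 was recorded every hour for 24 h. Growth curves were cut off at entry into stationary phase, and the area under the curve was calculated by the trapezoidal rule and normalised to vehicle wells on the same plate. Reported values are medians of three biological replicates.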

[7] = system: P. vulgatus WT; test: as above
Summary of the method: as §2

[8] = system: S. enterica typhimurium WT; test: as above
Summary of the method: as §2

[9] = system: S. enterica typhimurium tolC KO; test: as above
Summary of the method: as §2
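Wherever growth AUC normalised to DMSO control (median) is given: active when median AUC fell below 0.1.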

Row | SMILES | growth AUC normalised to DMSO control [1] | growth AUC normalised to DMSO control [2] | growth AUC normalised to DMSO control [3] | growth AUC normalised to DMSO control [4] | growth AUC normalised to DMSO control [5] | growth AUC normalised to DMSO control [6] | growth AUC normalised to DMSO control [7] | growth AUC normalised to DMSO control [8] | growth AUC normalised to DMSO control [9]
1 | NCC1(CC(=O)O)CCCCC1 [Gabapentin] | 0.891 | 1.01 | 1.05 | 1.03 | 1.01 | 1.04 | 1.04 | 1.01 | 1.01
2 | CC(=O)NC1CCSC1=O (configuration not stated) [Citiolone] | 1.03 | 1.01 | 1 | 1.03 | 0.985 | 1.03 | 1.04 | 1 | 1.01
3 | CC(=O)[C@H]1CC[C@H]2[C@@H]3CC[C@H]4C[C@H](O)CC[C@]4(C)[C@H]3C(=O)C[C@]12C [Alfaxalone] | 1 | 0.999 | 0.973 | 0.964 | 1.01 | 0.996 | 0.996 | 1 | 0.911
4 | CN(C)C(=O)Oc1cc(OC(=O)N(C)C)cc(C(O)CNC(C)(C)C)c1 (configuration not stated) [Bambuterol hydrochloride] | 0.992 | 1 | 0.997 | 1 | 1.02 | 1.05 | 1.02 | 1.01 | 1.01
5 | N[C@@H]1C[C@H]1c1ccccc1 [Tranylcypromine hydrochloride] | 1.04 | 0.999 | 1 | 1.01 | 0.959 | 1.01 | 1.05 | 1.01 | 1
6 | CN[C@@H]1C[C@@H](c2ccc(Cl)c(Cl)c2)c2ccccc21 [Indatraline hydrochloride] | 1.04 | 1.02 | 1.05 | 1 | 1.02 | 0.973 | 1.08 | 0.996 | 0.95
7 | CC[N+]1(C)CCCC(OC(=O)C(O)(c2ccccc2)c2ccccc2)C1 (configuration not stated) [Pipenzolate bromide] | 0.996 | 0.993 | 0.977 | 0.998 | 1.01 | 1 | 1.02 | 1 | 0.999
8 | CNC(=O)Oc1ccc2c(c1)[C@]1(C)CCN(C)[C@@H]1N2C [Eserine hemisulfate salt] | 0.975 | 1.01 | 1.02 | 1.06 | 0.97 | 1.07 | 1.06 | 0.999 | 0.993
9 | CN1[C@@H]2CC[C@H]1C[C@@H](OC(=O)[C@H](CO)c1ccccc1)C2 [(L) Hyoscyamine] | 0.945 | 0.983 | 1.04 | 1.05 | 1.01 | 1 | 1 | 1.01 | 1
10 | C#C[C@]1(O)CC[C@H]2[C@@H]3CCC4=CC(=O)CC[C@]4(C)[C@H]3CC[C@@]21C [Ethisterone] | 1.02 | 1.01 | 1.02 | 1.02 | 1 | 1.05 | 1.04 | 1.02 | 0.998
11 | Clc1ccc(C(OCCN2CCCCC2)c2ccccc2)cc1 (configuration not stated) [Cloperastine hydrochloride] | 0.833 | 0.992 | 1.03 | 0.954 | 1.03 | 1.01 | 1 | 1 | 0.938
12 | C[C@]12CC[C@H]3[C@@H](CCC4=CC(=O)CC[C@@H]43)[C@@H]1CC[C@@H]2O [Nandrolone] | 1.99 | 0.995 | 0.981 | 0.967 | 0.981 | 0.999 | 1.03 | 1.01 | 0.981
13 | C[N+]1(C)CCOC(O)(c2ccc(-c3ccc(C4(O)C[N+](C)(C)CCO4)cc3)cc2)C1 (configuration not stated) [Hemicholinium bromide] | 0.977 | 1 | 1.03 | 1.06 | 1.03 | 1 | 1.02 | 1.01 | 1
14 | Oc1ccc(Cl)cc1Cc1cc(Cl)ccc1O [Dichlorophen] |  |  |  |  |  | 0.641 | 0.442 | 0.915 | 0.00799 (active)
15 | CCN(CC)CCOC(=O)C(O)(c1ccccc1)c1ccccc1 [Benactyzine hydrochloride] |  |  |  |  |  | 0.979 | 0.997 | 1.01 | 1
16 | C=CC[C@]1(O)CC[C@H]2[C@@H]3CCC4=CCCC[C@@H]4[C@H]3CC[C@@]21C [Allylestrenol] |  |  |  |  |  | 0.959 | 0.925 | 1.02 | 1.01

Row | SMILES | growth AUC normalised to DMSO control [1] | growth AUC normalised to DMSO control [2] | growth AUC normalised to DMSO control [3] | growth AUC normalised to DMSO control [4] | growth AUC normalised to DMSO control [5] | growth AUC normalised to DMSO control [6] | growth AUC normalised to DMSO control [7] | growth AUC normalised to DMSO control [8] | growth AUC normalised to DMSO control [9]
17 | c1ccc2c(c1)Nc1ccccc1S2 [Phenothiazine] |  |  |  |  |  | 1.01 | 1.01 | 0.972 | 0.945
18 | CC(N)C(O)c1ccccc1 (configuration not stated) [Phenylpropanolamine hydrochloride] | 1.07 |  | 1.03 | 1.01 | 0.972 | 1.03 | 1.02 | 1.01 | 1.01
19 | O=C(O[C@H]1C[N+]2(CCCOc3ccccc3)CCC1CC2)C(O)(c1cccs1)c1cccs1 [Aclidinium bromide] |  |  |  |  |  | 1 | 1 | 1.01 | 1
20 | C[C@]12CC[C@@H]3c4ccc(OC(=O)N(CCCl)CCCl)cc4CC[C@H]3[C@@H]1CC[C@@H]2O [Estramustine] |  |  |  |  |  | 0.982 | 0.984 | 1 | 0.968
21 | CCC(COC(=O)c1cc(OC)c(OC)c(OC)c1)(c1ccccc1)N(C)C (configuration not stated) [Trimebutine] |  |  |  |  |  | 1 | 1.01 | 1 | 0.936
22 | C[C@]12C/C(=C/O)C(=O)C[C@@H]1CC[C@@H]1[C@@H]2CC[C@@]2(C)[C@H]1CC[C@]2(C)O [Oxymetholone] |  |  |  |  |  | 0.918 | 1 | 1.01 | 0.956
23 | CN1C(=O)COc2c(C(=O)NC3CN4CCC3CC4)cc(Cl)cc21 (configuration not stated) [Azasetron hydrochloride] |  |  |  |  |  | 1.02 | 1.04 | 1.01 | 1.01
24 | C=C[C@H]1CN2CC[C@H]1C[C@H]2[C@H](OC(=O)OCC)c1ccnc2ccc(OC)cc12 [Quinine ethyl carbonate] |  |  |  |  |  | 1.01 | 1 | 0.996 | 0.969
25 | CCC(=O)O[C@H]1CC[C@H]2[C@@H]3CCC4=CC(=O)CC[C@]4(C)[C@H]3CC[C@]12C [Testosterone propionate] | 1.06 | 1.02 | 1.03 | 1.04 | 0.989 | 1 | 1.01 | 1.02 | 0.911
26 | NCC(O)c1ccc(O)cc1 (configuration not stated) [Octopamine hydrochloride] | 1.03 | 1 | 0.999 | 1.01 | 1.02 | 1.02 | 1.03 | 1 | 1.03
27 | COC[C@@H](NC(C)=O)C(=O)NCc1ccccc1 [Lacosamide] |  |  |  |  |  | 0.998 | 1 | 0.987 | 1
28 | CC[C@@]1([C@@H]2O[C@@H]([C@H]3O[C@@](O)(CO)[C@H](C)C[C@@H]3C)C[C@@H]2C)CC[C@H]([C@]2(C)CC[C@]3(C[C@H](O)[C@@H](C)[C@@H]([C@@H](C)[C@@H](OC)[C@H](C)C(=O)O)O3)O2)O1 [Monensin sodium salt] |  |  |  |  |  | 0.261 | 0.305 | 1 | 0.856
29 | CN(C)[C@@H]1C(=O)C(C(N)=O)=C(O)[C@@]2(O)C(=O)C3=C(O)c4c(O)ccc(Cl)c4[C@@](C)(O)[C@H]3C[C@@H]12 [Chlortetracycline hydrochloride] | 0.0445 (active) | 0.00172 (active) | 0.0163 (active) | 0.0321 (active) | 0.0311 (active) | 0.0183 (active) | 0.0152 (active) | 0.00367 (active) | 0.00506 (active)
30 | CN1C[C@H](CNC(=O)OCc2ccccc2)C[C@@H]2c3cccc4c3c(cn4C)C[C@H]21 [Metergoline] | 0.925 | 0.979 | 0.973 | 0.893 | 0.993 | 0.886 | 0.885 | 0.992 | 0.895
31 | CC(C)C[C@H](CN)CC(=O)O [Pregabalin] |  |  |  |  |  | 0.971 | 0.976 | 0.991 | 0.989
32 | CNCC(O)c1ccc(O)cc1 (configuration not stated) [Synephrine] | 1.04 | 1.01 | 1.05 | 1.03 | 1.01 | 0.984 | 0.984 | 1 | 0.999
